Bioassay records (PubChem BioAssay)
Peg3 promoter – Peg3 promoter activity inhibition; inhibition, % at 20 µM; HeLa PEG-Prom luciferase reporter, luminescence, overnight; actives 1.7% (n = 360,000); AID 588405;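 active = inhibition of at least 50% at 20 µM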
HIF-2a inh – blocks HIF-2a reporter activity | 786-0 RCC cells HIF-2a reporter, luciferase luminescence, overnight | inhibition, % at 18.8 µM | actives 0.72% (n = 360,000) | AID 624352;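 active = inhibition of the luminescence signal of 40% or more relative to plate controls, in a single-dose primary screen at 18.75 µM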
CF NFkB block – inhibitors of cystic fibrosis induced NF-kB; KKLEB NF-kB-GFP reporter, PAF-induced, GFP fluorescence overnight; AID 588850; actives 0.86% (n = 360,000); inhibition, % at 5 µM;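 active = at least 50% inhibition at 5 µM, scaled per plate between neutral and stimulator controls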;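 note: PAF is a Pseudomonas aeruginosa culture filtrate used as stimulus; plate controls were PAF-stimulated DMSO wells for no effect and unstimulated DMSO wells for full effect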
TRPM1 prom inh – reduces MITF-dependent TRPM1 promoter luciferase signal | actives 0.83% (n = 330,000) | SK-MEL-5 TRPM1 promoter luciferase, 24 h | AID 488899 | inhibition, % at 12.5 µM;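 active = mean inhibition across replicates of 60% or more, whatever share of single replicates reaches that level; inconclusive = some that reach 60%, reason not given; inactive = mean inhibition across replicates below 60%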
CHOP inhibitor – blocks CHOP induction under ER stress; CHO-K1 CHOP-promoter luciferase, tunicamycin-induced, 15-18 h; AID 2732; inhibition, % at 10 µM; actives 3.8% (n = 220,000);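 active = compounds that reduced the stress-induced luciferase reporter signal by more than about 70% of percent inhibition, limit read from the data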;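 note: 0% = tunicamycin plus vehicle and 100% = wells without tunicamycin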
KKLEB tox – reduces viability of KKLEB cystic fibrosis airway cells. KKLEB CF airway cells viability, ATPlite luminescence, overnight; hits give low values; cells stimulated with P. aeruginosa culture filtrate. activity change (cytotoxicity), % at 5 µM. actives 0.36% (n = 360,000);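 active = corrected activity change at or below -50% at 5 µM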
Mdm2 MdmX conf – Mdm2/MdmX (human) interaction inhibition, confirmed; shares compounds with HIF-2a inh; SaOS-2 split-luciferase Mdm2/MdmX complementation, luminescence; inhibition, % at 8 µM; actives 99% (n = 740); AID 504601;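 active = mean inhibition of the luminescence signal across two replicates at or above 26 percent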
HIF-2a inh conf – HIF-2a inhibition, single concentration confirmation; shares compounds with HIF-2a inh; 786-0 RCC cells, HIF-2a luciferase reporter luminescence, overnight; inhibition, % at 18.8 µM; actives 56% (n = 1,800); AID 651580;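 active = mean inhibition across four replicates of at least 40 percent at the single tested concentration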
HIF-1a cs – HIF-1a inhibition counter-screen for HIF-2a hits | inhibition, % at 18.8 µM | actives 72% (n = 1,800) | MiaPaCa-2 HIF-1a luciferase reporter, desferoxamine, overnight | shares compounds with HIF-2a inh;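 active = mean inhibition of the reporter signal across four replicates at the single tested dose of 50% or more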
The depositor's hits bear a star; ? = inconclusive; nt = no result given. Most compounds without a hit are left out; they make up all but 4.3% or so of the library.

SMILES	Peg3 promoter	HIF-2a inh	CF NFkB block	TRPM1 prom inh	CHOP inhibitor	KKLEB tox	HIF-2a inh conf	HIF-1a cs	others
O=C(NC(C(=O)N/N=C/c1cc([N+](=O)[O-])ccc1O)c1n[nH]c(=O)c2ccccc12)c1ccccc1 (stereo not given)	-13	7	3	5	nt	9	nt	nt
COc1ccc(/C=N\n2nnc3ccccc32)cc1	48	40*	1	38	61	-19	72*	42
O=[N+]([O-])c1ccc(Oc2cccc(F)c2)c2ccncc12	18	47*	41	17	63	-17	30	79*
C=CCS(=O)(=O)c1nc2ccccc2s1	104*	88*	52*	1	-9	-18	-7	44
CC(C)(C)C(=O)NC(=S)NNC(=O)c1sc2ccccc2c1Cl	78*	78*	71*	80*	110*	-66*	35	100*
CCOC(=O)C1(C)CCN1C(=O)c1cc(F)ccc1C (stereo not given)	8	3	-35	nt	nt	2	nt	nt
CC(OC(=O)c1ccc(S(C)(=O)=O)c([N+](=O)[O-])c1)C(=O)NC1C2CC3CC(C2)CC1C3 (stereo not given)	95*	93*	95*	nt	nt	-47	87*	100*
COc1ccc(/C=c2/sc3n(c2=O)C(c2ccccc2OC)C2=C(N=3)c3ccccc3CC2)cc1O (stereo not given)	41	41*	38	34	37	0	13	64*
COc1cccc(C(C)(O)c2nc(/C=C/c3ccccc3)cs2)c1 (stereo not given)	-2	-19	6	nt	nt	0	nt	nt
CC(=O)O[C@@H]1C[C@H]2C(C)(C)C(=O)C=C[C@]2(C)[C@H]2CC[C@@]3(C)[C@H](c4ccoc4)OC(=O)[C@H]4O[C@]43[C@@]21C	31	58*	28	12	-27	19	49*	77*
CN(C)CCNC(=O)c1cc2c(s1)-c1ccc(Cl)cc1SC2	110*	-50	47	100*	nt	-45	nt	nt	Mdm2 MdmX conf=103*
COc1ccc(NC(=O)CN(C)C(=O)C2(c3ccccc3)CCCC2)cc1	45	51*	-108	40	nt	5	32	15
COc1ccc(CN(C(=S)Nc2ccccc2)C2CC(=O)N(c3ccccc3)C2=O)cc1 (stereo not given)	-7	-16	-18	-1	2	8	nt	nt
COc1ccc(-c2nc3ccccn3c2NCc2ccc3c(c2)OCO3)cc1	-162	-174	4	-42	10	-9	nt	nt
O=C(COc1ccc2ccccc2c1)N1c2ccccc2Sc2ccccc21	20	6	16	6	28	5	nt	nt
COc1ccc2cc1Oc1ccc(cc1)C[C@H]1c3cc(c(OC)cc3CCN1C)Oc1c(OC)c(OC)cc3c1[C@@H](C2)N(C)CC3	52*	7	6	-12	nt	19	nt	nt	Mdm2 MdmX conf=100*
CC1CCN(Cc2c(C(=O)N/N=C/c3cc(Br)ccc3O)nnn2-c2nonc2N)CC1	74*	6	37	65*	nt	-21	nt	nt	Mdm2 MdmX conf=91*
COc1cc2oc(=O)cc(-c3ccc(-c4ccc(CO)cc4)cc3)c2c(OC)c1OC	-18	4	75*	-16	nt	-8	nt	nt	Mdm2 MdmX conf=83*
CC(C)NC(=O)CSc1nc2ccccc2n1-c1ccccc1	7	-1	4	3	13	-3	nt	nt
COc1ccc(-c2noc(CCC(=O)O)n2)cc1	8	24	14	-7	17	14	nt	nt
O=C(O)CCSc1nnc(-c2ccc3c(c2)OCO3)o1	36	92*	8	38	86*	-4	96*	80*
CCN1CCN(C2=C(NS(=O)(=O)c3ccc(NC(C)=O)cc3)C(=O)c3ccccc3C2=O)CC1	-20	-6	29	40	nt	-4	nt	nt
CC(=O)Nc1cc(-c2cccc(C(=O)NCCN(C)C)c2)cn2c(-c3ccccc3)cnc12	6	-17	-12	nt	nt	-3	nt	nt
